PubChem BioAssay AID1159580 (chemical genetic matrix, 2015)
About 2,000 (36%) of roughly 5,500 compounds were called active. About 18% were inconclusive and are not listed. Cut-off read from the data, not from the text of the source: active = normalized growth mostly below about 0.91 (no sharp cut-off); inconclusive = no clear call, values can overlap the other calls; inactive = mostly above about 0.92. This is one part of the list.

Assay: chemical genetic growth profiling, strain panel (AID 1159580);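 note: tested at 20 µM; growth read once vehicle control cultures reached saturation at 30 °C; 1 = growth at the plate median or of vehicle wells; lower values mean less growth of the strain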
Conditions: growth OD

Measured: normalized growth

CC1(C)C=Cc2cc3ccc(=O)oc3cc2O1
inactive: S. cerevisiae deletion strains, locus YJR075W, strain HOC1, hits give low values 0.941 | S. cerevisiae deletion strains, locus YKL009W, strain mrt4, hits give low values 0.921 | S. cerevisiae deletion strains, locus YKL068W, hits give low values 0.966 | S. cerevisiae deletion strains, locus YKL085W, strain MDH1 (second series), hits give low values 0.973 | S. cerevisiae deletion strains, locus YKL085W, strain MDH1, hits give low values 0.973 | S. cerevisiae deletion strains, locus YKL160W, strain elf1, hits give low values 0.909 | S. cerevisiae deletion strains, locus YKR001C, strain vps1, hits give low values 0.907 | S. cerevisiae deletion strains, locus YKR026C, strain gcn3, hits give low values 0.942 | S. cerevisiae deletion strains, locus YLL026W, hits give low values 0.934 | S. cerevisiae deletion strains, locus YLL041C, strain sdh2, hits give low values 0.937 | S. cerevisiae deletion strains, locus YLR027C, strain aat2, hits give low values 0.942 | S. cerevisiae deletion strains, locus YLR039C, strain RIC1, hits give low values 0.91 | S. cerevisiae deletion strains, locus YLR058C, strain SHM2, hits give low values 0.965 | S. cerevisiae deletion strains, locus YLR102C, strain apc9, hits give low values 0.969 | S. cerevisiae deletion strains, locus YLR221C, strain rsa3, hits give low values 0.93 | S. cerevisiae deletion strains, locus YLR268W, strain sec22, hits give low values 0.985 | S. cerevisiae deletion strains, locus YLR320W, strain mms22, hits give low values 0.891 | S. cerevisiae deletion strains, locus YLR330W, strain CHS5, hits give low values 0.984 | S. cerevisiae deletion strains, locus YLR342W, strain FKS1 (second series), hits give low values 0.87 | S. cerevisiae deletion strains, locus YLR357W, strain rsc2, hits give low values 0.979 | S. cerevisiae deletion strains, locus YLR384C, strain iki3, hits give low values 0.948 | S. cerevisiae deletion strains, locus YLR418C, strain cdc73, hits give low values 0.851 | S. cerevisiae deletion strains, locus YML016C, strain PPZ1, hits give low values 0.986 | S. cerevisiae deletion strains, locus YML032C, strain rad52, hits give low values 0.923 | S. cerevisiae deletion strains, locus YML124C, strain tub3, hits give low values 0.96 | S. cerevisiae deletion strains, locus YMR058W, strain fet3, hits give low values 0.925 | S. cerevisiae deletion strains, locus YMR078C, strain ctf18, hits give low values 0.95 | S. cerevisiae deletion strains, locus YMR125W, strain sto1, hits give low values 0.999 | S. cerevisiae deletion strains, locus YMR205C, strain PFK2, hits give low values 0.923 | S. cerevisiae deletion strains, locus YMR223W, strain ubp8, hits give low values 0.908 | S. cerevisiae deletion strains, locus YMR231W, strain pep5, hits give low values 0.976 | S. cerevisiae deletion strains, locus YMR263W, strain SAP30, hits give low values 0.977 | S. cerevisiae deletion strains, locus YMR307W, strain GAS1, hits give low values 1.06 | S. cerevisiae deletion strains, locus YNL067W, strain RPL9B, hits give low values 0.957 | S. cerevisiae deletion strains, locus YNL128W, strain TEP1, hits give low values 1 | S. cerevisiae deletion strains, locus YNL183C, strain NPR1, hits give low values 0.843 | S. cerevisiae deletion strains, locus YNL233W, strain BNI4, hits give low values 0.941 | S. cerevisiae deletion strains, locus YNL248C, strain rpa49, hits give low values 0.916 | S. cerevisiae deletion strains, locus YNL250W, strain rad50, hits give low values 0.965 | S. cerevisiae deletion strains, locus YNL271C, strain bni1, hits give low values 0.958 | S. cerevisiae deletion strains, locus YNL298W, strain CLA4, hits give low values 0.97 | S. cerevisiae deletion strains, locus YNL307C, strain MCK1, hits give low values 0.943 | S. cerevisiae deletion strains, locus YNL322C, strain KRE1 (second series), hits give low values 0.917 | S. cerevisiae deletion strains, locus YNR049C, strain mso1, hits give low values 0.925 | S. cerevisiae deletion strains, locus YNR052C, strain pop2, hits give low values 0.971 | S. cerevisiae deletion strains, locus YOL006C, strain TOP1, hits give low values 0.75 | S. cerevisiae deletion strains, locus YOL012C, strain htz1 0.855 | S. cerevisiae deletion strains, locus YOL147C, strain pex11, hits give low values 0.964 | S. cerevisiae deletion strains, locus YOR001W, strain rrp6, hits give low values 0.895 | S. cerevisiae deletion strains, locus YOR061W, strain CKA2, hits give low values 1 | S. cerevisiae deletion strains, locus YOR069W, strain VPS5, hits give low values 0.99 | S. cerevisiae deletion strains, locus YOR070C, strain gyp1, hits give low values 0.981 | S. cerevisiae deletion strains, locus YOR080W, strain dia2, hits give low values 0.964 | S. cerevisiae deletion strains, locus YOR136W, strain idh2, hits give low values 0.968 | S. cerevisiae deletion strains, locus YOR144C, strain elg1, hits give low values 0.972 | S. cerevisiae deletion strains, locus YOR184W, strain ser1, hits give low values 0.892 | S. cerevisiae deletion strains, locus YOR265W, strain rbl2, hits give low values 0.935 | S. cerevisiae deletion strains, locus YOR316C, strain cot1, hits give low values 0.978 | S. cerevisiae deletion strains, locus YPL055C, strain LGE1, hits give low values 0.951 | S. cerevisiae deletion strains, locus YPL240C, strain hsp82, hits give low values 0.936 | S. cerevisiae deletion strains, locus YPR119W, strain clb2, hits give low values 0.953 | S. cerevisiae deletion strains, locus YPR141C, strain kar3, hits give low values 0.957 | S. cerevisiae deletion strains, locus YPR163C, strain tif3, hits give low values 0.983 | S. cerevisiae deletion strains, locus YPR167C, strain met16, hits give low values 0.948 | S. cerevisiae deletion strains, strain wtn01, hits give low values 0.927 | S. cerevisiae strains, strain wild type, hits give low values 0.974
active: S. cerevisiae deletion strains, locus YJR066W, strain TOR1, hits give low values 0.793 | S. cerevisiae deletion strains, locus YKR091W, strain srl3, hits give low values 0.924 | S. cerevisiae deletion strains, locus YLL001W, strain dnm1, hits give low values 0.876 | S. cerevisiae deletion strains, locus YLR113W, strain HOG1, hits give low values 0.729 | S. cerevisiae deletion strains, locus YLR258W, strain gsy2, hits give low values 0.895 | S. cerevisiae deletion strains, locus YLR262C, strain YPT6 (second series), hits give low values 0.815 | S. cerevisiae deletion strains, locus YLR342W, strain FKS1, hits give low values 0.909 | S. cerevisiae deletion strains, locus YLR370C, strain arc18, hits give low values 0.873 | S. cerevisiae deletion strains, locus YLR371W, strain rom2, hits give low values 0.906 | S. cerevisiae deletion strains, locus YML120C, strain ndi1, hits give low values 0.85 | S. cerevisiae deletion strains, locus YMR129W, hits give low values 0.923 | S. cerevisiae deletion strains, locus YNL071W, strain lat1, hits give low values 0.863 | S. cerevisiae deletion strains, locus YNL209W, strain ssb2, hits give low values 0.923 | S. cerevisiae deletion strains, locus YOR083W, strain WHI5, hits give low values 0.844 | S. cerevisiae deletion strains, locus YOR106W, strain vam3, hits give low values 0.821 | S. cerevisiae deletion strains, locus YOR231W, strain MKK1, hits give low values 0.857 | S. cerevisiae deletion strains, locus YOR270C, strain vph1, hits give low values 0.731 | S. cerevisiae deletion strains, locus YOR290C, strain snf2, hits give low values 0.783 | S. cerevisiae deletion strains, locus YPL051W, strain arl3, hits give low values 0.906 | S. cerevisiae deletion strains, locus YPL078C, strain atp4, hits give low values 0.82 | S. cerevisiae deletion strains, locus YPL106C, strain sse1, hits give low values 0.843 | S. cerevisiae deletion strains, locus YPL256C, strain CLN2, hits give low values 0.776
